Assay results as given in ChEMBL document CHEMBL3988442, “University of Dundee, Small-Polar-MMV Screening Library” (2021).
Out of some 48,000 compounds screened, about 13,000 (27%) showed an effect of 50% or more. The list shows a part of the results.

Test system: Wolbachia pipientis
Assay: Anti-Wolbachia Cell-Based Screen
Type: functional
Design: scale not given: in the data most compounds retested in dose-response had high values
Conditions: 5 µM

First: CNC(=O)[C@@H]1COC[C@H]2CN(C(=O)c3ccc(C)c(F)c3)C[C@H]21
Second: COC(=O)C1CCN(C(=O)c2ccc(C)c(NS(C)(=O)=O)c2)CC1
The “Percent Effect” value of the first is higher: 1.789% for the first, -2.362% for the second.

Going from `COC(CNC(=O)CNC(=O)c1ccccc1)c1cccc(Cl)c1` (stereo not drawn) to `O=C(CSc1ccccc1)Nc1cnn(CC(=O)N2CCCO2)c1`, the “Percent Effect” value rises from -36.87% to 2.043%.

Going from `Cc1ncsc1CN1C[C@H](OCC(C)C)[C@H]2OCCC[C@H]21.O=C(O)C(F)(F)F` to `Cc1ccc(C(=O)N2CCO[C@H]3[C@@H](OCc4ccccn4)CC[C@@H]32)o1.O=C(O)C(F)(F)F`, the “Percent Effect” value rises from -14.06% to -5.404%.

Compared with `CCO[C@H]1CC[C@H]2[C@H]1OCCN2C(=O)c1nn(C)c2ccccc12`, `CCO[C@@H]1CC[C@H]2[C@H]1OCCN2C(=O)c1nn(C)c2ccccc12` is lower in “Percent Effect” value: 108.7% for the first, 106.4% for the second.

First: CCO[C@@H]1CC[C@H]2[C@H]1OCCN2C(=O)c1ccc(OC)c(F)c1
Second: CC(NC(=O)C(C)(C)C#N)c1ccc(OCC2CC2)c(F)c1 (stereo not drawn)
The “Percent Effect” value of the first is lower: -22.06% for the first, 5.136% for the second.

Compared with `COc1ccc(CN2CCC3(CC(C(=O)NCC(C)C)=NO3)C2)cc1` (stereo not drawn), `CC(C)CNC(=O)C1=NOC2(CCN(Cc3ccc(C(C)C)cc3)C2)C1` (stereo not drawn) is higher in “Percent Effect” value: 91.98% for the first, 105.9% for the second.

First: Cc1ccc(CN2CCC3(CC(C(=O)NCC4CC4)=NO3)C2)s1 (stereo not drawn)
Second: O=C(NCC1CC1)C1=NOC2(CCN(Cc3ccsc3)C2)C1 (stereo not drawn)
The “Percent Effect” value of the first is higher: -2.379% for the first, -10.07% for the second.

Compared with `CCc1ccc(CN2CCC3(CC(C(=O)NCC(C)C)=NO3)C2)o1` (stereo not drawn), `CC(C)CNC(=O)C1=NOC2(CCN(Cc3ccoc3)C2)C1` (stereo not drawn) is lower in “Percent Effect” value: 102% for the first, 98.99% for the second.

First: O=C(NCC1CC1)C1=NOC2(CCN(Cc3ccc(Cl)c(F)c3)C2)C1 (stereo not drawn)
Second: CC(NC(=O)c1csnn1)c1ccc(OCC2CC2)c(F)c1 (stereo not drawn)
The “Percent Effect” value of the first is lower: 0.8389% for the first, 3.063% for the second.

Going from `CCc1ccc(C(NC(=O)CCS(C)(=O)=O)C(C)(C)C)o1` (stereo not drawn) to `CS(=O)(=O)NCCC(=O)NC1(c2ccc(F)cc2)CCCC1`, the “Percent Effect” value falls from 18.74% to -19.35%.

Going from `CN1CCC(NN2CCN(C)CC2)CC1` to `COCC(=O)NCc1cc2n(n1)CCCN(CCCC1CCCC1)C2`, the “Percent Effect” value falls from 4.594% to 3.539%.

First: Cc1ccc(C)c(OCC(O)CN(C)CC(=O)Nc2cc(C)on2)c1 (stereo not drawn)
Second: O=C(NCC(O)COc1ccc(F)cc1)C1(c2ccc(F)cc2)CC1 (stereo not drawn)
The “Percent Effect” value of the first is higher: 16.51% for the first, 2.033% for the second.

Compared with `CCN1CCC2(CC1)c1nc[nH]c1CCN2S(C)(=O)=O`, `CCS(=O)(=O)N1CCOC2(CCCN(c3cnccn3)C2)C1.O=C(O)C(F)(F)F` (stereo not drawn) is higher in “Percent Effect” value: -21.15% for the first, -12.03% for the second.

Going from `COc1ccccc1OCCCc1cc(C)nc(N)n1` to `COc1ccccc1OC1(C(=O)O)CCN(c2cnccn2)CC1`, the “Percent Effect” value falls from -105.6% to -132.5%.

Going from `Cn1ccc(C(=O)NCC2(O)CCN(c3cnccn3)C2)n1` (stereo not drawn) to `CC(=O)NCC(=O)NCC1(O)CCN(c2cnccn2)C1` (stereo not drawn), the “Percent Effect” value falls from 120.2% to 78.54%.

Going from `Cn1ccc(C(=O)N2C[C@@H]3CCN(c4cnccn4)C[C@@H]3C2)n1.O=C(O)C(F)(F)F` to `O=C(c1ccc(-n2ccnc2)cc1)N1CCN(c2cnccn2)CC1`, the “Percent Effect” value falls from 6.862% to 1.028%.

First: CC(C#N)NS(=O)(=O)c1cccc(C(C)C)c1 (stereo not drawn)
Second: CN(C)S(=O)(=O)NCCn1nc(-c2ccccc2)n(C)c1=O
The “Percent Effect” value of the first is higher: 0.8918% for the first, -0.1642% for the second.

First: c1ccc(-c2nccc(N3CCc4c(ncn4C4CC4)C3)n2)cc1
Second: O=C1N(c2ccsc2)CCC12CCCN(c1ccccn1)C2 (stereo not drawn)
The “Percent Effect” value of the first is lower: -6.711% for the first, 116.3% for the second.

First: O=C(NCc1nncn1C1CC1)C1(c2ccc(F)cc2)CCCC1
Second: CCn1nc(CNC(=O)C2CC(=O)N(C3CCCC3)C2)c2ccccc21 (stereo not drawn)
The “Percent Effect” value of the first is higher: -0.2127% for the first, -24.02% for the second.

Going from `Cc1nocc1C(=O)N1CCCC2(CCN(c3ccsc3)C2=O)C1` (stereo not drawn) to `Cc1occc1C(=O)N1CCCC2(CCN(c3ccsc3)C2=O)C1` (stereo not drawn), the “Percent Effect” value falls from 2.801% to -9.998%.

Going from `O=C(N1CCCC1)N1CCCC2(CCN(c3ccsc3)C2=O)C1` (stereo not drawn) to `O=C(CO)N1CCCC2(CCN(c3ccsc3)C2=O)C1` (stereo not drawn), the “Percent Effect” value rises from -11.99% to -8.553%.

First: O=C(O)C(F)(F)F.O=C(c1ccccn1)N1CCCC2(CCN(c3ccsc3)C2=O)C1 (stereo not drawn)
Second: Cn1nccc1C(=O)N1CCCC2(CCN(c3ccsc3)C2=O)C1 (stereo not drawn)
The “Percent Effect” value of the first is lower: 9.828% for the first, 54.5% for the second.

First: O=C1N(c2ccsc2)CCC12CCCN(c1ncc(F)cn1)C2 (stereo not drawn)
Second: CN(C)C(=O)N1CCCC2(CCN(c3ccsc3)C2=O)C1 (stereo not drawn)
The “Percent Effect” value of the first is higher: 91.96% for the first, -73.81% for the second.

First: N#Cc1ccc(N2CCCN(CC(N)=O)CC2)cc1
Second: CCn1nc(CNC(=O)C2CCCN(CC(N)=O)C2)c2ccccc21 (stereo not drawn)
The “Percent Effect” value of the first is lower: -2.311% for the first, 4.996% for the second.

Compared with `Cc1ccccc1CS(=O)(=O)NCCCN1CCCC1`, `CN(C)S(=O)(=O)NCc1nn(CCN2CCCC2)c(=O)c2ccccc12` is higher in “Percent Effect” value: -20.74% for the first, 91.81% for the second.

First: CCN1CC(C(=O)NCc2nn(CC)c3ccccc23)CCC1=O (stereo not drawn)
Second: CCn1nc(CNC(=O)C2CCCN(C(=O)COC)C2)c2ccccc21 (stereo not drawn)
The “Percent Effect” value of the first is higher: 10.79% for the first, -19.96% for the second.

Compared with `CCNC(=O)NCc1nn(CCN2CCCC2)c(=O)c2ccccc12`, `CCOC(=O)NCc1nn(CCN2CCCC2)c(=O)c2ccccc12` is higher in “Percent Effect” value: 106.7% for the first, 108% for the second.

Compared with `COCC(=O)NCc1nn(CCN2CCCC2)c(=O)c2ccccc12`, `CCNC(=O)NCc1ccc(CN2CCCC(C)C2)cc1` (stereo not drawn) is lower in “Percent Effect” value: 112.1% for the first, -3.525% for the second.

Going from `O=c1nc(SCc2ccncc2)c2c(n1CCO)CCC2` to `Cc1cc(Cl)ccc1NCc1cnn(C2CCS(=O)(=O)C2)c1` (stereo not drawn), the “Percent Effect” value rises from 3.515% to 23.97%.

Compared with `COc1cccc(N2CC3(CCN(c4cnccn4)C3)CC2=O)c1` (stereo not drawn), `CCC1=NN2C(=N)/C(=C\c3cccn3-c3cccc(Cl)c3)C(=O)N=C2S1` is higher in “Percent Effect” value: -7.581% for the first, 116.1% for the second.

Going from `CCC1=NN2C(=N)/C(=C/c3cccc(Cl)c3)C(=O)N=C2S1` to `CCC1=NN2C(=N)/C(=C\c3cccn3-c3ccc(Cl)cc3)C(=O)N=C2S1`, the “Percent Effect” value rises from 3.278% to 96.44%.

For `CCC1=NN2C(=N)/C(=C\c3cccn3-c3ccc(Br)cc3)C(=O)N=C2S1`, the “Percent Effect” value was 83.94%.
